# The list is not random: actives were taken first. Their share in the collection is about 3.1%.
# LGR2 inh = blocks bursicon-induced cAMP signaling via Drosophila LGR2; 380,000 compounds, 0.35% hits; HEK293 LGR2, CRE-luciferase, bursicon-stimulated, 4 h; inhibition, % at 9.99 µM;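 active = drop in luminescence signal, shown as inhibition above about 50% in the replicate tests, limit read from the data, passing the limit was not always enough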;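 note: agonist challenge used bursicon conditioned medium at about half maximal strength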
# PAX8 inh HTS = inhibitors of PAX8 transcriptional activity in RMG-I cells. RMG-I TPO-luciferase reporter, SteadyGlo, 24 h. inhibition, % at 12.6 µM. 360,000 compounds, 1.2% hits. AID 652154;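 active = mean replicate inhibition at least 60% with every replicate also reaching 60%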;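 note: luciferase light reporting Pax8 driven TPO promoter activity; plate controls were median of neutral control wells for no effect and mitoxantrone controls for full effect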
# EBV LMP1 NFkB = reduces LMP1-driven NF-kappaB luciferase signal; inhibition, % at 12.5 µM; 350,000 compounds, 0.69% hits; AID 504558; LMP1-induced NF-kappaB luciferase reporter cells, luminescence; in the data active = inhibition above about 41%;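 note: 0% = neutral control wells and 100% = reference inhibitor control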
# TWEAK Fn14 block = inhibitors of TWEAK-Fn14 interaction signaling; AID 1159606; inhibition, % at 10 µM; 360,000 compounds, 2% hits; TWEAK-stimulated Fn14 reporter cells, luciferase luminescence, 8 h; in the data active = inhibition above about 50%
# EWS-Fli inh = EWS/Fli transcriptional activity inhibition | A673 NR0B1-luciferase reporter, viability-normalised | inhibition, % at 12.6 µM | 350,000 compounds, 0.67% hits | AID 651661;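 active = mean inhibition of at least 50% after viability correction, with every replicate also passing that limit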;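 note: firefly luciferase signal divided by Alamar Blue viability fluorescence both relative to DMSO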
# TROY signal inh = TROY signaling inhibition; Q293 LMP1-TROYcd NF-kB luciferase reporter, 4 h; inhibition, % at 10 µM; 360,000 compounds, 0.98% hits;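 active = compounds whose plate-normalised and pattern-corrected inhibition of the luciferase reporter signal at the single screening dose is 50% or more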
# Active calls of the source: *; . = not tested or not shown.
SMILES,LGR2 inh,PAX8 inh HTS,EBV LMP1 NFkB,TWEAK Fn14 block,EWS-Fli inh,TROY signal inh
N#CC1C=Cc2ccccc2N1C(=O)c1ccccc1 (stereo unspecified),4,37,-2,7,9,-12
O=C(O)c1ccc(NCc2nc3ccccc3n2Cc2ccccc2)cc1,1,-4,2,-9,5,-2
O=C(C[C@H]1C[C@@H]2c3cc(NS(=O)(=O)c4ccc(F)cc4)ccc3O[C@@H]2[C@@H](CO)O1)NCc1ccc(-c2ccccc2)cc1,8,84*,.,.,33,.
CC1=NN(C(N)=S)C(=O)C1N=Nc1cccc(C(=O)O)c1 (stereo unspecified),61*,21,49*,6,32,3
COc1ccc(C(C(=O)NC2CCCCC2)N(C(=O)CCl)c2ccc(Cl)cc2)cc1 (stereo unspecified),.,.,17,54*,.,9
O=C(O)CCN1C(=O)S/C(=C\c2cccnc2)C1=O,-2,-1,-4,-2,-7,79*
COCCn1c(C)cc(C(=O)COC(=O)c2cccnc2SC)c1C,32,-103,7,68*,-94,69*
COC(=O)c1sc(NC(=O)c2ccncc2)nc1C,1,-4,4,1,-5,-4
Cc1cc2c(cc1C)CSC(c1ccc(O)cc1)SC2,0,.,-8,55*,-6,33
CCOC(=O)N1CCC(N2C(=O)c3ccccc3C2Nc2cc(Cl)c(OC)cc2OC)CC1 (stereo unspecified),-5,4,75*,2,-1,-4
CC(=O)N1CC2(C1)[C@@H](c1ccc(-c3ccc(C#N)cc3)cc1)[C@H](CO)N2C(=O)C1CC1,6,.,.,.,0,.
C[C@@H]1CCCCO[C@@H](CN(C)C(=O)Nc2ccc(C(F)(F)F)cc2)[C@@H](C)CN([C@H](C)CO)C(=O)c2cc(NC(=O)NC3CCCCC3)ccc2O1,-1,24,.,.,.,.
CCN(CC)CCNC(=O)c1c(O)c2cc(OC)c(OC)cc2[nH]c1=O,.,.,55*,-18,.,-29
CCOC(=O)C1=C(CC)Nc2ccccc2N=C1NC(=O)CCNC(C)=O,7,-6,-12,0,4,-4
COc1ccccc1-c1cnc2c(c1)C(=O)N([C@H](C)CO)C[C@H](C)[C@H](CN(C)Cc1ccc(F)cc1)O2,-5,13,.,.,-4,.
Cc1ccc(-c2cc(NC=O)c3ncc(-c4cnn(C)c4)n3c2)cc1,-14,35,.,2,56*,-19
C[C@@H]1CN([C@H](C)CO)C(=O)c2cc(NC(=O)Nc3ccc(C(F)(F)F)cc3)ccc2O[C@@H](C)CCCCO[C@@H]1CN(C)CC1CCCCC1,1,-10,.,.,78*,.
O=C(Cn1c(=O)c2cccn2c2cccnc21)N1CCN(c2ccccc2F)CC1,-5,10,71*,-11,-1,2
COc1ccc(S(=O)(=O)N(C)C[C@H]2Oc3c(NC(=O)Nc4ccc(C(F)(F)F)cc4)cccc3C(=O)N([C@@H](C)CO)C[C@@H]2C)cc1,38,36,.,.,-9,.
CCCN(C)C[C@H]1OCCCC[C@@H](C)Oc2ccc(NC(=O)c3ccccc3)cc2C(=O)N([C@H](C)CO)C[C@H]1C,9,83*,.,.,5,.
CCOC(=O)N1CCN(c2c(N3CCN(c4cccc(C)c4C)CC3)c(=O)c2=O)CC1,5,2,-2,-25,-1,9
Cc1cc(-c2csc(NC(=O)c3ccc(=O)[nH]c3)n2)c(C)n1Cc1ccco1,2,8,2,58*,4,5
Cc1noc(C)c1S(=O)(=O)N(C)C[C@@H]1OCCCC[C@@H](C)Oc2ccc(NS(=O)(=O)c3ccc(Cl)cc3)cc2C(=O)N([C@H](C)CO)C[C@@H]1C,2,-5,.,.,1,.
CS(=O)(=O)c1ccc(C(=O)OCC(=O)N2CCOCC2)cc1[N+](=O)[O-],10,-1,.,40,-6,3
CCCCC(=O)NC(c1cccc([N+](=O)[O-])c1)c1c(OC(C)=O)ccc2ccccc12 (stereo unspecified),.,.,0,15,.,13
COc1ccc(Cl)cc1NC(=O)CN(C)CC(=O)Nc1cc(OC)c(OC)c(OC)c1,-13,20,11,10,62*,6
CC(C)COc1ccc(-c2nnc(-c3ccco3)o2)cc1,.,.,19,57*,.,-12
CCN(CC)CCn1c(-c2ccc(C)cc2)nc(=S)c2c1CC(C)(C)OC2,1,17,3,7,-7,18
C[C@@H]1CN([C@H](C)CO)C(=O)c2cc(NC(=O)CCCCCC(=O)Nc3ccccc3N)ccc2O[C@@H]1CN(C)S(=O)(=O)c1ccc(F)cc1,-7,-7,.,.,.,.
COc1ccc(-c2ccc(SCC(=O)N3c4ccccc4CC3C)nn2)cc1OC (stereo unspecified),.,.,-3,63*,.,-4
